High-throughput results deposited in PubChem BioAssay by Johns Hopkins Ion Channel Center.
TMEM16A act – mouse TMEM16A channel activation, primary screen; Q8BHY3; HEK293 TMEM16A/YFP-H148Q/I152L, iodide quench fluorescence; stronger effect = lower value; B-score at 10 µM; 340,000 compounds, 0.3% hits;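 active means fluorescence-ratio B-score plate-corrected deviation score at least 3 library SD below zero, with starting fluorescence score within 5 deviations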;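 further: channel opened by trigger with iodide after compound preincubation; score built on the fluorescence ratio of max minus min over baseline; more negative score means more quench and so TMEM16A activation or potentiation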
TMEM16A inh – mouse TMEM16A channel inhibition, primary screen. Q8BHY3. 310,000 compounds, 1.2% hits. normalized B-score (activity score, 25-100; higher = stronger inhibition) at 10 µM. HEK293 TMEM16A/YFP iodide influx fluorescence, ionomycin;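 active means ratio plate-corrected score three or more library SD toward inhibition, starting fluorescence score within five deviations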;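 further: score derived from kinetic fluorescence span divided by baseline fluorescence per well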
Kir21 inh – blocks the mouse Kir2.1 inward-rectifier potassium channel; 310,000 compounds, 0.85% hits; HEK293-Kir2.1, FluxOR thallium flux fluorescence; stronger effect = lower value; B-score at 10 µM; P35561;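 active means fluorescence ratio B-score at or below minus 3 SD of library scores, with starting-brightness B-score within 2 SD, cut at about -4.2 in these data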;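 further: channel flux triggered by added potassium and thallium sulfate stimulus; B-score of peak minus minimum fluorescence over baseline after thallium stimulus; more negative B-score means stronger Kir2.1 block with less thallium influx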
KCNK3 block – human KCNK3 channel inhibition, primary screen. 340,000 compounds, 0.84% hits. O14649. CHO-KCNK3 thallium flux, FluxOR fluorescence; stronger effect = lower value. B-score at 10 µM;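 active means B-score under library mean minus 4 SD, starting fluorescence ratio at most library mean plus 5 SD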;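 further: more negative B-score means stronger inhibition of thallium flux through KCNK3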
Target sequence (O14649 whole entry, looked up): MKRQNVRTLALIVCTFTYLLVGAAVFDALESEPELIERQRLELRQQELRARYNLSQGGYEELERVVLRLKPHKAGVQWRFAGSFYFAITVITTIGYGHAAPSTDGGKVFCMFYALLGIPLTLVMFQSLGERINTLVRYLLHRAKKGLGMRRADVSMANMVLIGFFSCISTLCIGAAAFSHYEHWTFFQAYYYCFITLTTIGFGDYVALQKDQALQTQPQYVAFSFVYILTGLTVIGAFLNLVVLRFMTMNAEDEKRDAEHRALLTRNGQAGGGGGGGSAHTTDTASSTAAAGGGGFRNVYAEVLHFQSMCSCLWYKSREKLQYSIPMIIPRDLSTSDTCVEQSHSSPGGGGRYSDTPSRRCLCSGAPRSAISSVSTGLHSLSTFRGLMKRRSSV
KCNK9 block – human KCNK9 channel inhibition. Q9NPC2. HEK293 KCNK9, FluxOR thallium flux fluorescence; stronger effect = lower value. B-score at 10 µM. 310,000 compounds, 1.2% hits. AID 488922;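 active means ratio B-score over 3 SD below the library mean, with starting fluorescence within 5 SD of its mean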;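 further: negative B-score means less thallium flux so channel inhibition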
Starred values were filed as active, the others as inactive; i = inactive; / = no result shown; ! = repeats disagree. Sampled rows, rich in hits. Any-hit rate of the full collection: about 3.5%.

SMILES | TMEM16A act | TMEM16A inh | Kir21 inh | KCNK3 block | KCNK9 block
O=c1c(Cl)c(NCc2ccccc2)cnn1C12CC3CC(CC(C3)C1)C2 | i | i | 1.07 | i | i
Cc1cc(/C=N/n2cnnc2)c(C)n1-c1ccc(Cl)cc1 | i | i | -2.54 | i | i
COc1ccc(C(c2nnnn2C(C)(C)C)N2CCN(c3nc4ccccc4s3)CC2)cc1 (configuration not stated) | i | / | 0.13 | i | -7.11*
CN(c1ccccc1)S(=O)(=O)c1cccc(NC(=O)c2ccc(Cl)c([N+](=O)[O-])c2)c1 | i | / | / | -11.3* | /
Cc1cc(C)nc(Nc2ccccc2Br)n1 | i | i | -0.28 | i | i
COc1ccc(/C=N/NC(=O)c2cccc(NC(C)=O)c2)c(C(=O)O)c1OC | i | i | -0.81 | i | i
CC(C)C[C@H]1CN=C(Nc2ccccc2)N1CC1CCCC1 | i | i | -1.81 | i | i
Brc1cccc(CN2CCCCCC2)c1 | i | i | -0.05 | i | i
NS(=O)(=O)c1ccc(CNC(=S)Nc2ccc(Cl)c(Cl)c2)cc1 | -5.27* | i | 2.28 | i | i
C[C@H]1CN=C(Nc2ccccc2)N1CC1CCCCCC1 | -6.73* | i | -2.02 | i | i
O=C(N/N=C/c1ccc(O)cc1)c1cccc(N/N=C/c2ccc(O)cc2)c1 | i | i | -0.04 | i | i
S=C(NCCSCc1ccc(Cl)c(Cl)c1)Nc1ccccc1 | i | 100* | 0.66 | i | i
c1ccc2c(NCCc3c[nH]c4ccccc34)c3ccccc3nc2c1 | i | i | -11.9* | i | i
CNS(=O)(=O)c1cccc(C(=O)OCC(=O)Nc2ccc(Cl)cn2)c1 | i | i | 0.83 | i | i
COC(=O)Cn1cc(C(=O)OC)cc(Br)c1=O | i | 25* | -0.34 | i | i
CC(C)OC(=O)CN1C(=O)S/C(=C/c2ccc(N3CCCCC3)o2)C1=O | i | i | -4.84 | i | -7.83*
CCOc1ccccc1CN1CCN(Cc2csc(C(C)=O)c2)CC1CCO (configuration not stated) | i | i | 1.66 | i | i
COc1ccc(CC(=O)NC2CCSc3ccccc32)c(OC)c1 (configuration not stated) | i | i | -5.9* | i | i
C/C(=N\NC(=O)C1CC1c1ccccc1)c1cccc([N+](=O)[O-])c1 (configuration not stated) | i | 25* | 0.02 | i | i
O=C(Nc1ccc(Cl)c(Cl)c1)c1ccc(Cl)c(Cl)c1 | i | i | -0.45 | i | i
CCN(CC)c1nc(SCC(=O)O)nc(N(CC)CC)n1 | i | i | 1.04 | i | i
Cc1ccc(C(=O)CN(C(=O)c2ccc(Cl)c(Cl)c2)N2C(=O)C3CCCCC3C2=O)cc1C (configuration not stated) | -5.52* | i | 1.29 | i | i
COC(=O)c1ccc(CN2CCc3ccc(NC(=O)c4ccncc4)cc3C2)cc1 | i | 100* | 2.42 | i | i
CCCc1nnc(SCC(=O)N2CCCCC2C)n1CC1CCCO1 (configuration not stated) | i | 25* | -0.26 | i | i
CC(COc1ccccc1Cc1ccccc1)N1CCCCC1 (configuration not stated) | / | i | -5.76* | / | i
SMILES | TMEM16A act | TMEM16A inh | Kir21 inh | KCNK3 block | KCNK9 block
CCCCn1c(N)c(N(CC(C)C)C(=O)C2CC(=O)N(c3ccc(CC)cc3)C2)c(=O)[nH]c1=O (configuration not stated) | i | i | 1.29 | i | i
COc1ccc(OCC(=O)Nc2c3c(nn2-c2ccccc2)CS(=O)(=O)C3)cc1 | i | i | 1 | i | i
COc1ccc(-c2nn(-c3ccccc3)cc2/C=C/C(=O)N(C)CC(=O)Nc2cccc(F)c2)cc1OC | i | / | / | -10.4* | /
Cc1cccc(C(=O)NNC2=C(C(=O)C(F)(F)F)CCC2)c1O | i | 100* | 1.03 | i | i
COc1ccc([N+](=O)[O-])cc1NS(=O)(=O)c1ccc(Cl)c(C(=O)Nc2sc3c(c2C#N)CCCCC3)c1 | / | i | 1.49 | / | i
O=C(c1ccccc1)c1cccc(C(=O)c2ccccc2)c1 | i | / | / | i | /
Cc1ccc(CN=C2Nc3ccccc3CS2)cc1 | i | i | -0.76 | i | i
CCc1ccc(/C=N/n2c(C)cc(C)c(C#N)c2=O)cc1 | i | i | -1.79 | i | i
CC(C)CC(=O)Nc1ccccc1-c1nnn(CC(=O)N2CCOCC2)n1 | i | i | -0.05 | i | i
COc1cccc(NC(=S)N(CCCN2CCCC2)Cc2cccn2Cc2ccc(Cl)cc2)c1 | i | i | -8.49* | i | i
CCN1CCCC1CNC(=O)c1cc(COc2ccc(C)c(C)c2)on1 (configuration not stated) | i | i | -0.49 | i | i
COc1ccccc1C1CC(c2cccc(NS(C)(=O)=O)c2)=NN1S(=O)(=O)c1ccccc1 (configuration not stated) | -5* | i | -1.2 | i | i
O=C(COC(=O)c1cc(NS(=O)(=O)c2cccs2)ccc1O)Nc1ccccc1 | i | i | 0.59 | i | i
Cc1ccc2c(c1)c1c3n2CCN(C(=O)CCl)C3CCC1 (configuration not stated) | i | i | -8.77* | i | i
CN(C)CCNC(=O)c1cc2c(s1)-c1ccc(Cl)cc1SC2 | i | i | -7.76* | i | i
CCc1nnc(NS(=O)(=O)c2ccc(NC(=S)NC(=O)/C=C/c3ccc(C(C)C)cc3)cc2)s1 | i | 100* | 0.06 | i | i
N#CC1=C(N)C(C#N)(C#N)C(c2ccc[nH]2)C2CCCC=C12 (configuration not stated) | i | i | -4.89* | i | i
Cc1cc(C)cc(CSCC(=O)NN=C2CCCCCC2)c1 | i | i | -10.3* | i | i
COc1cc(C)c(S(=O)(=O)NOCc2ccccc2)c(C)c1C | i | i | -7.11* | i | i
Nc1c2c(nc3sc4c(c13)CCCCC4)CCCCC2 | i | 25* | -1.08 | i | i
COc1ccc(C)cc1Cn1nnc2ccccc21 | i | i | -0.32 | i | i
COc1ccc(OCCC(=O)OCC(=O)NCCC2=CCCCC2)cc1 | -34.2* | i | 0.77 | i | i
CC(C)C(c1nnnn1C1CCCC1)N(C)C1CCCCC1 (configuration not stated) | i | i | -0.34 | i | i
CC(C)(C)C(=O)Nc1nc(=S)ss1 | i | 100* | -0.41 | i | i
CCC(=O)Nc1cccc(-c2csc(-c3ccccc3)n2)c1 | i | i | 0.1 | i | -7.44*
COc1ccc(CSc2ccc(S(=O)(=O)N3CCCCC3)cn2)cc1F | -22.5* | / | / | i | /
O=C(CC1CCCCC1)NCc1ccccc1Cl | i | i | -0.02 | i | i
O=C(Cc1ccccc1)Nc1ccccc1N1CCN(c2ccccc2)CC1 | i | i | -0.12 | -8.74* | i
